Compound activity (PubChem)
D1 agonist: agonists of human D1 dopamine receptor | P21728 | HEK293 T-REx D1 cells, calcium flux, agonist mode | activation, % at 2 µM | 360,000 compounds, 1% hits; also: 0% is about no effect
Target sequence (P21728 whole entry, looked up): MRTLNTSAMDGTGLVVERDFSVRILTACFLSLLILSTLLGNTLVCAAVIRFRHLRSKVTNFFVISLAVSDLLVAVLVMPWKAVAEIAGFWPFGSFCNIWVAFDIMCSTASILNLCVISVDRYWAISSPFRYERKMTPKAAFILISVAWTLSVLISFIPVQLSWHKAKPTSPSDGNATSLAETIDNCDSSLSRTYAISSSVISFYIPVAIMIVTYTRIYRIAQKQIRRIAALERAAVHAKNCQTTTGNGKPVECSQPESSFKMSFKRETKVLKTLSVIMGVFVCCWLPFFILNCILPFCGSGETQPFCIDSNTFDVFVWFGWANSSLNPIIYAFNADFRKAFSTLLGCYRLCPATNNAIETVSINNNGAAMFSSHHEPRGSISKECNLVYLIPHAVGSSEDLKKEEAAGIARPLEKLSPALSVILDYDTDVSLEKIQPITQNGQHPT
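Inducible HEK293 T-REx D1 cells, force-coupled to calcium signalling, were plated at 4000 cells/well with tetracycline and held overnight at 30 C. After no-wash calcium dye loading, compound-evoked calcium rise over 180 s flagged agonists.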
TRHR PAM: allosterically enhances the human TRH receptor. TRHR cells, fluo-8 calcium fluorescence, EC20 TRH enhancement. enhancement, % at 2 µM. 360,000 compounds, 0.66% hits. AID 493056; in the data active = enhancement above about 30%; also: 0% is about no effect
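TRHR-expressing cells loaded with fluo-8 calcium dye were read kinetically (ex 480/em 530) during compound addition, then stimulated with an EC20 of TRH (10 nM final). Enhancement of the Gq-mediated intracellular calcium response was scored.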
D1 potentiator: potentiators of human D1 dopamine receptor. P21728. HEK293 TREx D1 cells, calcium flux, dopamine EC20 potentiation. potentiation, % at 10 µM. 360,000 compounds, 0.036% hits. AID 504651; in the data active = potentiation above about 30%; also: 0% is about no effect
D1 antagonist: blocks dopamine activation of the human D1 receptor; HEK293 TREx D1 cells, calcium flux, dopamine EC80; hits give low values; activity change, negative = inhibition, % at 10 µM; P21728; 360,000 compounds, 3.2% hits; in the data active = activity change below about -30%; also: % is scaled to controls: 0 for no effect and ±100 for the full control effect
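HEK293 T-REx cells expressing inducible, force-coupled D1 receptor; no-wash Ca dye, 30–90 min RT. Cmpd → 180 s read at 1 Hz → EC80 DA → 180 s read.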
TRHR ag: TRH receptor (human) agonism. TRHR cells, calcium flux fluo-8, FDSS agonist mode. activation, % at 2 µM. 360,000 compounds, 0.18% hits. AID 493084; also: 0% is about no effect
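Read-out: compound-evoked intracellular calcium rise in TRHR cells, fluo-8 dye, kinetic FDSS fluorescence at 1 s/cycle following a 10-cycle baseline. Cells cultured overnight before dye loading (30 min–1.5 h, RT).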
Active calls of the source: *; . = not tested or not shown; ! = not active in a repeat. Sampled rows, rich in hits. Any-hit rate of the full collection: about 4.7%. Rule as the data show it, unless noted: active = activation above about 30%; inactive = the rest.

SMILES	D1 agonist	TRHR PAM	D1 potentiator	D1 antagonist	TRHR ag
CCCCNC(=O)c1cc2c(=O)n3cccc(C)c3nc2s1	0.2	-3.6	-5.9	3.0	-0.1
CCc1ccc2oc(-c3cccc(NC(=O)COc4ccccc4Cl)c3)nc2c1	-1.1	43.3*	-2.6	8.5	1.0
O=S(=O)(c1ccccc1)N1CCSC1c1ccco1 (centres undefined)	2.0	33.8*	-5.3	-44.2*	0.4
O=C(NCC1CCCCC1)c1cc(Br)ccc1Cl	-0.5	-2.7	0.7	-32.1*	0.5
CC(C)(C)c1ccc(C(=O)N2CCCC2c2cccs2)cc1 (centres undefined)	15.9	1.4	.	-13.2	-0.4
CCOC(=O)c1ccc(NC(=S)N(CCCN2CCN(C)CC2)Cc2cccs2)cc1	8.7	-1.8	-5.7	2.2	0.9
CCCN(CCC)C(=O)Cn1c(SCc2cccc(C(F)(F)F)c2)nc2cccnc21	2.5	-14.1	-0.3	12.7	0.1
COc1ccc(CCNC(=O)c2ccc(Cl)c(S(=O)(=O)N3CCCC3)c2)cc1	8.0	0.8	-0.9	-50.5*	-0.1
CCOc1ccccc1NC(=O)c1cccc2ccccc12	4.2	-12.0	-1.6	-5.1	-0.1
CCc1ccc(Sc2cc(C(=O)NCCCN3CCCC(C)C3)c3ccccc3n2)cc1 (centres undefined)	35.7*	2.4	0.5	-22.0	0.7
Cc1cc(C)cc(NC(=S)N2CCC(N(C)CC3CCCO3)CC2)c1 (centres undefined)	0.0	11.6	-1.0	10.1	0.0
Cc1nnc(SCC(=O)Nc2ccccc2NC(=O)CSc2nnc(C)s2)s1	0.0	2.9	-7.2	-33.2*	-0.1
CCCCNC(=S)Nc1ccc(C(F)(F)F)cc1	22.2	-4.9	-5.8	-33.3*	0.3
CC(C)Cc1nn2c(=O)cc(COC(=O)c3ccc4c(c3)OCO4)nc2s1	2.4	-0.9	-3.0	3.1	0.4
CCOC(=O)C1=C(C)NC(C)=C(C(=O)OCCNC(=O)c2cccnc2)C1c1cccc([N+](=O)[O-])c1 (centres undefined)	1.1	-3.4	-6.0	1.3	-1.3
CCOc1ccccc1NC(=O)COC(=O)Cc1ccc(-c2ccccc2)cc1	39.1*	-2.3	-5.2	-36.6*	-0.6
CCOC(=O)C(C)NC(=O)C1CCN(c2ncnc3c2nc2n3CCCCC2)CC1 (centres undefined)	-1.7	11.0	0.4	4.9	-0.7
Cc1ccc(NC(=O)CSc2nccn2Cc2ccco2)cc1	7.4	-2.4	4.8	1.9	3.0
COC(=O)c1scc(S(=O)(=O)C(C)(C)C)c1N	3.8	2.1	-1.1	-36.8*	-0.1
CCOC(=O)c1cnc2c(ccc3ccccc32)c1Nc1ccccc1O	1.1	0.9	-3.5	-46.7*	0.4
O=C(Cn1nc(-c2ccccc2)nc(Cc2ccccc2)c1=O)Nc1ccccc1	1.9	0.9	-2.0	-2.6	0.1
CCCCN(C)C(=O)C1CCC(CNS(=O)(=O)c2ccc3c(c2)CC(C)N3C(=O)C2CC2)CC1 (centres undefined)	3.5	-3.3	0.5	-43.0*	0.8
CCN1CCN(C(C)CCc2ccccc2)CC1 (centres undefined)	-2.1	1.2	-3.8	4.1	0.6
COc1cc2c(cc1OC)C(c1ccccc1C)CC(=O)N2 (centres undefined)	-0.4	-6.2	-6.3	-0.4	0.9
COc1ccccc1CN1CCNC(=O)C1CC(=O)NC1Cc2ccccc2C1 (centres undefined)	0.6	-1.9	-4.7	-19.7	0.4
SMILES	D1 agonist	TRHR PAM	D1 potentiator	D1 antagonist	TRHR ag
Cc1ccc(N=C2NC(=O)/C(=C/c3cn(C)c4ccccc34)S2)cc1C	54.1*	7.3	-1.8	-98.5*	17.6
O=C(CSc1nccn1Cc1ccco1)Nc1cccc(F)c1	31.3*!	1.2	1.3	-0.4	-0.6
COc1ccc(-c2cc(C(F)(F)F)nc(SCC(=O)N3CCCCC3C)n2)cc1OC (centres undefined)	-0.7	12.7	-3.2	-16.6	1.5
CN1CCOc2ccc(S(=O)(=O)N3CCN(S(=O)(=O)c4c(F)cccc4F)CC3)cc21	1.2	1.8	4.5	6.5	-0.1
CC1(C(=O)Nc2cccc3ccccc23)CC1(Br)Br (centres undefined)	0.5	-7.2	-11.5	-31.4*	-0.8
CCOc1ccccc1NC(=O)COC(=O)CNS(=O)(=O)c1ccc(C)cc1	-0.9	2.4	-1.9	-16.4	0.5
Cc1c(C(=O)N2CCCC2)sc(NC(=O)c2ccc(Cl)cc2)c1C#N	-0.2	-27.2	-8.4	-64.2*	0.5
CCOc1cc(C=O)ccc1OCCSc1ccc(Cl)cc1	3.6	5.2	-1.1	-37.2*	0.3
Cc1cc2c(s1)c1cnn(Cc3cc(F)ccc3C)c(=O)c1n2C	2.0	-3.6	6.0	22.7	0.1
COC(=O)c1ccccc1S(=O)(=O)N1CCC(C(=O)OCc2ccc([N+](=O)[O-])cc2)CC1	13.0	-2.2	-1.6	-40.1*	1.2
COc1ccc(-c2nnc(N3CCOCC3)c3ccccc23)cc1	1.9	38.6*	-4.7	-8.2	0.2
C/C(=N\Nc1nccnc1Cl)c1ccc(Br)cc1	2.2	-3.0	-4.1	7.2	-2.7
CCCCCCc1cc2cc(C(=O)OCC)c(=O)oc2cc1O	15.9	2.7	3.1	-0.9	13.4
O=C(CCC(=O)c1cccs1)OCc1nnc(-c2ccccc2)o1	2.2	-0.2	-7.8	-39.0*	-0.8
COc1ccc(NC(=O)c2cccc(N3C(=O)C4C5CCC(C5)C4C3=O)c2)cc1 (centres undefined)	5.6	13.8	-2.2	-79.9*	0.1
CCOC(=O)c1cc(S(=O)(=O)NCc2ccc(Cl)cc2)[nH]n1	1.9	-5.2	-0.8	-31.6*	-0.2
Cc1cc(NC(=O)Nc2cc(Cl)ccc2C)no1	35.5*	4.6	0.1	-10.2	2.3
Cc1ccc(Oc2ccc(Oc3ccc(C)cc3)nn2)cc1	44.0*	11.8	1.1	0.9	-0.9
O=C1Nc2ccccc2C12OCCCO2	3.3	-7.3	-3.0	-43.7*	0.0
COc1ccc(Cl)c(NC(=O)NCCN2CCN(c3ccccc3)CC2)c1	6.6	-0.4	-5.8	-65.1*	0.2
Oc1ccccc1Nc1nc(-c2ccccc2)c2cc(Cl)ccc2n1	1.6	5.2	-3.4	0.7	0.7
Cc1ccccc1-c1nnc(-c2ccc(Cl)cc2)o1	9.5	7.6	4.6	0.5	-0.5
O=C(Nc1nnc(C2CC2)s1)c1cccnc1Oc1ccc(Cl)cc1	1.1	0.1	-2.9	3.6	-0.6
COc1ccc(C(=O)Nc2nc(-c3nnn(-c4cc(OC)ccc4OC)c3C)ns2)cc1	7.6	-2.8	5.5	5.1	2.9
